From PubChem BioAssay AID1159580 (chemical genetic matrix, 2015)
Several values for one entry are separate records, joined by “and”; a condition that tells them apart may be missing. Identical values can stand only once. About 2,000 (36%) of roughly 5,500 compounds were called active. About 18% were inconclusive and are not listed. Rule as the data show it: active = normalized growth mostly below about 0.91 (no sharp cut-off); inconclusive = no clear call, values can overlap the other calls; inactive = mostly above about 0.92. The list shows a part of the results.

Test: chemical genetic growth profiling, strain panel (AID 1159580);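 also: tested at 20 µM; growth read once vehicle control cultures reached saturation at 30 °C; 1 = growth at the plate median or of vehicle wells; lower values mean less growth of the strain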
Settings: S. cerevisiae deletion strains, growth OD

Measured: normalized growth

C[C@@H]1O[C@@H](O[C@H]2[C@@H](Oc3cc(O)c4c(c3)O[C@H](c3ccc(O)cc3)CC4=O)O[C@H](CO)[C@@H](O)[C@@H]2O)[C@H](O)[C@H](O)[C@H]1O
inactive: locus YAL013W, strain DEP1, hits give low values 1 | locus YAL021C, strain ccr4, hits give low values 0.969 | locus YAL026C, strain drs2, hits give low values 0.977 | locus YAL030W, strain snc1, hits give low values 0.956 | locus YBL061C, strain skt5, hits give low values 0.96 | locus YBR009C, strain hhf1, hits give low values 0.971 | locus YBR021W, strain FUR4, hits give low values 1.02 | locus YBR023C, strain chs3, hits give low values 0.978 | locus YBR171W, strain sec66, hits give low values 0.977 | locus YBR229C, strain ROT2, hits give low values 0.956 | locus YBR231C, strain swc5, hits give low values 0.97 | locus YBR279W, strain paf1, hits give low values 0.975 | locus YCL011C, strain gbp2, hits give low values 0.957 | locus YCL016C, strain dcc1, hits give low values 0.972 | locus YCL029C, strain bik1, hits give low values 0.991 | locus YCL061C, strain MRC1, hits give low values 0.985 | locus YCL069W, strain vba3, hits give low values 0.97 | locus YCR088W, strain abp1, hits give low values 0.979 | locus YDL005C, strain med2, hits give low values 0.967 | locus YDL035C, strain GPR1, hits give low values 0.996 | locus YDL040C, strain nat1, hits give low values 0.981 | locus YDL074C, strain BRE1, hits give low values 0.975 | locus YDL101C, strain DUN1, hits give low values 0.977 | locus YDL134C, strain PPH21, hits give low values 0.956 | locus YDL185W, strain tfp1, hits give low values 0.992 | locus YDL192W, strain arf1, hits give low values 0.995 | locus YDR001C, strain nth1, hits give low values 0.954 | locus YDR069C, strain doa4, hits give low values 0.97 | locus YDR101C, strain arx1, hits give low values 0.997 | locus YDR137W, strain rgp1, hits give low values 0.983 | locus YDR150W, strain NUM1, hits give low values 0.977 | locus YDR159W, strain sac3, hits give low values 0.978 | locus YDR162C, strain NBP2, hits give low values 0.992 | locus YDR195W, strain ref2 0.956 | locus YDR297W, strain sur2, hits give low values 0.984 | locus YDR318W, strain mcm21, hits give low values 0.994 | locus YDR334W, strain swr1, hits give low values 0.942 | locus YDR335W, strain msn5, hits give low values 0.969 | locus YDR388W, hits give low values 1 | locus YDR392W, strain spt3, hits give low values 0.934 | locus YDR502C, strain sam2, hits give low values 1 | locus YEL003W, strain gim4, hits give low values 0.967 | locus YEL037C, strain rad23, hits give low values 0.966 | locus YEL061C, strain CIN8 (second series), hits give low values 0.964 | locus YEL061C, strain CIN8, hits give low values 1 | locus YER015W, strain faa2, hits give low values 0.959 | locus YER016W, strain bim1, hits give low values 0.971 | locus YER110C, hits give low values 0.986 | locus YER111C, strain swi4, hits give low values 0.983 | locus YER155C, strain BEM2 (second series), hits give low values 0.972 | locus YER155C, strain BEM2, hits give low values 1.01 | locus YER167W, strain BCK2, hits give low values 1 | locus YFR010W, strain ubp6, hits give low values 0.954 | locus YGL078C, strain dbp3, hits give low values 0.991 | locus YGL086W, strain mad1, hits give low values 0.998 | locus YGL167C, strain pmr1, hits give low values 0.977 | locus YGL173C, strain kem1, hits give low values 0.946 | locus YGL227W, strain vid30, hits give low values 0.975 | locus YGL240W, strain doc1, hits give low values 0.991 | locus YGL248W, strain PDE1, hits give low values 0.979 | locus YGL253W, strain hxk2, hits give low values 0.977 | locus YGR078C, strain PAC10, hits give low values 0.987 | locus YGR135W, strain pre9, hits give low values 1 | locus YGR229C, strain SMI1, hits give low values 0.987 | locus YGR252W, strain gcn5, hits give low values 0.991 | locus YHR013C, strain ard1, hits give low values 0.943 | locus YHR027C, strain rpn1, hits give low values 0.959 | locus YHR030C, strain SLT2, hits give low values 0.99 and 1 | locus YHR079C, strain IRE1 (second series), hits give low values 0.999 | locus YHR079C, strain IRE1, hits give low values 0.989 | locus YHR094C, strain hxt1, hits give low values 0.996 | locus YHR129C, strain ARP1, hits give low values 0.993 | locus YHR142W, strain chs7, hits give low values 0.921 | locus YHR200W, strain rpn10, hits give low values 1 | locus YIL066C, strain RNR3, hits give low values 0.976 | locus YIL073C, strain SPO22, hits give low values 0.946 | locus YIL125W, strain kgd1, hits give low values 0.999 | locus YIR030C, strain dcg1, hits give low values 0.986 | locus YJL092W, strain hpr5, hits give low values 0.967 | locus YJL095W, strain BCK1 (second series), hits give low values 0.968 | locus YJL095W, strain BCK1, hits give low values 0.998 and 1 | locus YJL115W, strain asf1, hits give low values 0.938 | locus YJL129C, strain trk1, hits give low values 0.939 | locus YJL134W, strain LCB3, hits give low values 0.985 | locus YJL154C, strain vps35, hits give low values 0.961 | locus YJL164C, strain tpk1, hits give low values 0.98 | locus YJL166W, strain qcr8, hits give low values 0.977 | locus YJL168C, strain set2, hits give low values 1 | locus YJL187C, strain SWE1 (second series), hits give low values 0.968 | locus YJL187C, strain SWE1, hits give low values 0.974 | locus YJR043C, strain POL32, hits give low values 0.995 | locus YJR066W, strain TOR1, hits give low values 0.926
